Bioassay records deposited in PubChem by several laboratories.
Shown are actives, neighbours in structure and some others; about 4.3% of the full set was active somewhere.
NALP1 inh: blocks the NALP1 inflammasome reconstituted in yeast | hit rate 0.61% among 280,000 | inhibition, % at 10 µM | AID 2071 | S. cerevisiae NALP1/ASC/caspase-1 growth, X-gal OD620, 72 h; in the data active = inhibition mostly above about 24%, no sharp cut-off; inactive = mostly below about 32%
NR3A LBD binder: NR3A (human) ligand-binding domain modulation; NR3A LBD differential scanning fluorimetry, Tm shift; 0% = protein alone, 100% = glycine-bound protein; Tm shift relative to glycine control, % at 25 µM; hit rate 2.5% among 340,000; AID 1259313;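 active = melting temperature shift of at least 10% of the positive control shift, at one fixed dose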
UBC13 polyUb: inhibitors of human UBC13 polyubiquitin chain formation | hit rate 0.47% among 330,000 | P61088 | inhibition, % at 20 µM | TR-FRET; in the data active = inhibition above about 45%, passing the limit was not always enough
Target sequence (P61088 whole entry, looked up): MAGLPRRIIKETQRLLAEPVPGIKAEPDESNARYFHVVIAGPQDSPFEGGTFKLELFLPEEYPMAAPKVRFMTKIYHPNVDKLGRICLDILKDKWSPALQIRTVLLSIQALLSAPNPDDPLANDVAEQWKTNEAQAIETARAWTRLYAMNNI
CR mimetic SO: yeast age-related superoxide inhibition as caloric restriction mimetic; S. cerevisiae aged cells, superoxide DHE fluorescence; hits give low values; superoxide response (% of plate mean), % at 10 µM; hit rate 0.18% among 330,000; AID 2690;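 active = superoxide response under a set limit, about three screen SD below normal, cut at about 65% in these data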;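 also: yeast aged for seven days with compound at 30 °C before DHE staining; 100% = average MFI of all compound-treated wells on the plate with controls excluded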
dFosB act: mouse delta FosB homodimer activation. activation, % at 25 µM. purified delta FosB, TAMRA-CDK5 oligo fluorescence polarization; percent of positive-control signal above neutral wells. AID 493131. hit rate 0.99% among 340,000;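 active = mean activation above about 17%, with every replicate also reaching it, limit read from the data, passing the limit was not always enough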
CR mimetic CP: confirmation of caloric restriction mimetics inhibiting yeast age-related superoxide; AID 434994; superoxide response (% of plate), % at 10 µM; S. cerevisiae aging, superoxide DHE fluorescence; hits give low values; shares compounds with CR mimetic SO; hit rate 1% among 850;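 active = superoxide signal below 65% of the plate average of sample wells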;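 also: cells aged with compound for 7 days at 30 degrees C before staining; 100% equals mean DHE fluorescence of all compound wells on the plate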
DHE counter: counter-screen for compounds affecting DHE oxidation and fluorescence in yeast; shares compounds with CR mimetic SO; S. cerevisiae BY4741, flow cytometry; hits give low values; fluorescence response, % at 10 µM; 850 tested, under 10 active; AID 435000;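 active = fluorescence response below 15%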;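 also: percent of the mean fluorescence averaged over all compound wells on the plate; lower means stronger quenching of DHE signal or ROS scavenging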
Casp3 UBC13 ctr: counter-screen for UBC13 inhibitors: human caspase-3 inhibition. shares compounds with UBC13 polyUb. Recombinant caspase-3, Caspase-Glo 3/7 luminescence, 60 min. inhibition, % at 20 µM. hit rate 4% among 1,400. AID 488856;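 active = mean inhibition across replicates above about 26%, limit read from the data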;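 also: plate controls were DMSO with caspase-3 for no effect and DMSO wells lacking enzyme for full effect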
Target sequence (P42574 whole entry, looked up): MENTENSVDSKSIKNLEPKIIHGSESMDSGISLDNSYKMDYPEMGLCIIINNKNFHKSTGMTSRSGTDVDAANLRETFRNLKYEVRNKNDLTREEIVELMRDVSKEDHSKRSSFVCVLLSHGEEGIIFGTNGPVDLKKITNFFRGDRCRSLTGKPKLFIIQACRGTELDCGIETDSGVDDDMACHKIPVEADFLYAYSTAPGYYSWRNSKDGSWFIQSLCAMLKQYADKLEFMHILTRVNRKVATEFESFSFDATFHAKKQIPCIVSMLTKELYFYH
UBC13 confirm: human UBC13 polyubiquitin inhibition, confirmed. shares compounds with UBC13 polyUb. UBC13 polyubiquitination, TR-FRET, biochemical. inhibition, % at 10 µM. hit rate 68% among 1,400; in the data active = inhibition above about 45%
The depositor's hits bear a star; . = not tested or not shown.

SMILES | NALP1 inh | NR3A LBD binder | UBC13 polyUb | CR mimetic SO | dFosB act | CR mimetic CP | DHE counter | others
C[C@]12CCC3C(CC[C@H]4C[C@@H](O)CC[C@]34C)[C@H]1CC[C@H]2O (some centres undefined) | . | 2 | 8 | 78 | 0 | 97 | 101
C=CCn1c(O)c(C(CC)=NC2CC2)c(=O)[nH]c1=O | -2 | 0 | 8 | 96 | 3 | . | .
O=C1C=CC(=O)C2C1C1(Cl)C(Cl)=C(Cl)C2(Cl)C1(Cl)Cl (centres undefined) | . | -7 | . | . | -5 | . | .
C[C@]12C[C@@H](O)[C@H](O)CC1=CCC1C2CC[C@@]2(C)C1CC[C@@H]2O (some centres undefined) | . | -1 | -11 | 95 | -2 | . | .
COc1ccccc1CCNCc1cccc(C(F)(F)F)c1 | 10 | 1 | 52* | 102 | 0 | . | . | Casp3 UBC13 ctr=0;UBC13 confirm=10
N#Cc1cc2c(nc1SCC(=O)Nc1cc(Cl)ccc1Cl)C1CCN2CC1 | 18 | -2 | 9 | 102 | -12 | . | .
Nc1cc2nc3ccccc3nc2cc1N | 2 | 0 | -118 | 41* | -9 | 68 | 89
CCn1nc(/C=C/c2ccccc2)nc2c(=O)n(C)c(=O)nc1-2 | -2 | -1 | -248 | . | -10 | . | .
COc1ccc(CN2Cc3cnnn3-c3ccccc3C2C)cc1 (centres undefined) | . | -3 | . | . | -7 | . | .
C[C@]12CCC3C(CCC4=C/C(=N/OCC(=O)NC(CCC(N)=O)C(=O)O)CC[C@@]43C)C1CCC2O (some centres undefined) | 0 | 3 | 6 | 71 | -5 | . | .
O=c1[nH]c(=S)[nH]c(O)c1N=Nc1ccc(SC(F)F)cc1 | 17 | 2 | -52 | 96 | 0 | . | .
O=C(C(=O)N1CCOCC1)c1cn(Cc2ccccc2Cl)c2ccccc12 | 8 | 0 | 54* | 108 | -10 | . | . | Casp3 UBC13 ctr=-2;UBC13 confirm=53*
C[C@]12CC[C@H](O)CC1C(=O)CC1C2CC[C@@]2(C)C1CC[C@@H]2O (some centres undefined) | . | 1 | -12 | 79 | -14 | 92 | 102
C[C@]12CCC3C(CC[C@H]4C[C@@H](O)CC[C@]34C)C1C[C@@H](N)[C@@H]2O (some centres undefined) | . | 2 | 2 | 93 | -5 | 103 | 98
NC(N)=N/N=C/c1cn(-c2ccccc2)nc1-c1cccs1 | 7 | 1 | 79* | 117 | -26 | . | . | Casp3 UBC13 ctr=2;UBC13 confirm=85*
CC1([N+](=O)[O-])COP(=O)(Nc2cccc(Cl)c2)OC1 (centres undefined) | . | 0 | . | . | -1 | . | .
C[C@]12CCC3C(CC[C@H]4C[C@@H](O)CC[C@]34C)C1CC[C@@]2(O)C(F)(F)F (some centres undefined) | . | . | -1 | 97 | . | 105 | 105
O=c1c2ccccc2nc(-c2cccs2)n1-c1ccccc1 | 2 | -1 | 6 | 109 | -7 | . | .
C[C@]12CCC3C(CCC4=C/C(=N/OCC(=O)NC(CCC(=O)O)C(=O)O)CC[C@@]43C)C1CCC2O (some centres undefined) | 11 | -7 | 0 | 58* | -9 | 94 | 107
O=P1(c2ccccc2)Nc2ccccc2N1c1ccccc1 (centres undefined) | . | -3 | . | . | -5 | . | .
O=C(CCC(=O)N1C[C@H]2C[C@@H](C1)c1cccc(=O)n1C2)NCc1ccc(F)cc1 | . | -1 | 5 | 90 | -4 | . | .
C#C[C@]1(O)[C@H](O)CC2C3CC[C@H]4C[C@@H](O)CC[C@]4(C)C3CC[C@@]21C (some centres undefined) | . | . | -1 | 94 | . | 98 | 96
C[C@]12CCC3C(CC[C@H]4C[C@@H](O)CC[C@]34C)C1C[C@@H](O)[C@]2(C)O (some centres undefined) | . | -1 | 5 | 103 | 5 | 100 | 91
